Data taken from PMC7862700, “An all-to-all approach to the identification of sequence-specific readers for epigenetic DNA modifications on cytosine”.

Experiments:
Experiment in all cases: DAPPL (digital affinity profiling via proximity ligation, sequencing); 10 mM Tris-HCl pH 7.5, 50 mM NaCl, 1 mM DTT, 4% glycerol, room temperature, 30 min; GST-TFs on glutathione beads, 16-mer random dsDNA library, 0.1% formaldehyde crosslink after washing; high values mean tight binding
FLI1 = molecular target: T1, FLI1 (Homo sapiens, UniProt Q01543 1-452); settings: protein: recombinant; tags: N-terminal GST; dsDNA, one strand shown
T1 sequence: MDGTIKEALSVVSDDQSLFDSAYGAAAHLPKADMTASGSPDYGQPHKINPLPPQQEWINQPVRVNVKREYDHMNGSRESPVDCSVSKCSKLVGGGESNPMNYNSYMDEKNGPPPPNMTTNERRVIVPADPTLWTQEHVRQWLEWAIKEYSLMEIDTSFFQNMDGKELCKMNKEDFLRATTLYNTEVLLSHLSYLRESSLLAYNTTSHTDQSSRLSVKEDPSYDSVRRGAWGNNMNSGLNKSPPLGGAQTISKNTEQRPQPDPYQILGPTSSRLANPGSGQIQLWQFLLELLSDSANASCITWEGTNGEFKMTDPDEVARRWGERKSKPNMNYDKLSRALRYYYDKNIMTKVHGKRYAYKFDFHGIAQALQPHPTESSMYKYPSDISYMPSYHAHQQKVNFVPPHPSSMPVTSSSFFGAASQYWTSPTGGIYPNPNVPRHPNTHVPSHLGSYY
Procedure, shortened: (§1)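 Sequencing on an Illumina NextSeq500 followed washing, crosslinking with 0.1% formaldehyde, proximity ligation (BsaI/T4 ligase, 1 h, 37 °C) and PCR amplification of pools that had been incubated for 30 min at room temperature with 200 nmole of a random double-stranded 16-mer DNA library in Tris/NaCl/DTT/glycerol buffer. Each pool held DNA-barcoded human transcription factors, expressed in yeast as GST fusions and captured on glutathione beads, plus a tag-only sample. Binding signal is a hexamer's read frequency for a factor divided by its frequency in the tag-only sample.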

ELK1 = molecular target: T2, ELK1 (Homo sapiens, UniProt P19419 1-428); settings: protein: recombinant; tags: N-terminal GST; dsDNA, one strand shown
T2 sequence: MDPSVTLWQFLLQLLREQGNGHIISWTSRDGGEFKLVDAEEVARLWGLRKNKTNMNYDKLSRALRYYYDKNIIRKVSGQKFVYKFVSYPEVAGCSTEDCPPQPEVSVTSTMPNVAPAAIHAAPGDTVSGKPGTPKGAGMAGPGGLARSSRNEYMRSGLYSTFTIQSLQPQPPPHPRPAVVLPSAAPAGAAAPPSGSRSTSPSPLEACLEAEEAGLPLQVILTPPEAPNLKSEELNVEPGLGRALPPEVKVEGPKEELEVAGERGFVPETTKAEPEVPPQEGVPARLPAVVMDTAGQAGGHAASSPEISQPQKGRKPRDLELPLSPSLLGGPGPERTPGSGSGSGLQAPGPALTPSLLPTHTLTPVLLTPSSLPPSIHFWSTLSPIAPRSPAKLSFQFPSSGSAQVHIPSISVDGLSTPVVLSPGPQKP
Procedure, shortened: as §1

GABPA = molecular target: T3, GABPA (Homo sapiens, UniProt Q06546 1-454); settings: protein: recombinant; tags: N-terminal GST; dsDNA, one strand shown
T3 sequence: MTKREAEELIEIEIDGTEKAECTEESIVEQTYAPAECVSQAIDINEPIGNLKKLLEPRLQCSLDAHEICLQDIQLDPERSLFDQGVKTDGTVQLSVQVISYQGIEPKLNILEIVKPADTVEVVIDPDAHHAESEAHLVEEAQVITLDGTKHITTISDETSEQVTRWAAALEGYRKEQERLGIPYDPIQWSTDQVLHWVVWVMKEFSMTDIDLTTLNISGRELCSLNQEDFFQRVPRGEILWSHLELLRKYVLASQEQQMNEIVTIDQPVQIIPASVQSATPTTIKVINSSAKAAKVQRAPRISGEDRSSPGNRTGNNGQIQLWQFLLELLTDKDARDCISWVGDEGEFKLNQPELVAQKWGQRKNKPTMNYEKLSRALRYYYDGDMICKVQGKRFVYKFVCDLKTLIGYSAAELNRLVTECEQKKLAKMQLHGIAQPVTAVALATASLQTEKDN
Procedure, shortened: as §1

ERG = molecular target: T4, ERG (Homo sapiens, UniProt P11308 1-479); settings: protein: recombinant; tags: N-terminal GST; dsDNA, one strand shown
T4 sequence: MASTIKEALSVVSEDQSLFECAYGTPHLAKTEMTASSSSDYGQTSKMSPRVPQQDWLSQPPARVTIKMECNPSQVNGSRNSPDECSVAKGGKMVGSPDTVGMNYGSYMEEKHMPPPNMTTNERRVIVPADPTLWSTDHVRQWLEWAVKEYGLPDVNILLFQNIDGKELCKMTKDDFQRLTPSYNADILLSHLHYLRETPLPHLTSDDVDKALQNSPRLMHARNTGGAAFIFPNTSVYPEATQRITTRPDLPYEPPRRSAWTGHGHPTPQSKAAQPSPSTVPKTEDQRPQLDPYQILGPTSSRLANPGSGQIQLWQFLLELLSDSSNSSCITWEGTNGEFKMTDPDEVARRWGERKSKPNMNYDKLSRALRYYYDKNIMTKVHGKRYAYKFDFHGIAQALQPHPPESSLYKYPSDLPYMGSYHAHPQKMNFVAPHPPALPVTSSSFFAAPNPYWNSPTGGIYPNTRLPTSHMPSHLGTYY
Procedure, shortened: as §1

ELF1 = ELF1 (Homo sapiens, UniProt P32519 1-619); settings: protein: recombinant; tags: N-terminal GST; dsDNA, one strand shown
Procedure, shortened: as §1

EHF = molecular target: T5, EHF (Homo sapiens, UniProt Q9NZC4 1-300); settings: protein: recombinant; tags: N-terminal GST; dsDNA, one strand shown
T5 sequence: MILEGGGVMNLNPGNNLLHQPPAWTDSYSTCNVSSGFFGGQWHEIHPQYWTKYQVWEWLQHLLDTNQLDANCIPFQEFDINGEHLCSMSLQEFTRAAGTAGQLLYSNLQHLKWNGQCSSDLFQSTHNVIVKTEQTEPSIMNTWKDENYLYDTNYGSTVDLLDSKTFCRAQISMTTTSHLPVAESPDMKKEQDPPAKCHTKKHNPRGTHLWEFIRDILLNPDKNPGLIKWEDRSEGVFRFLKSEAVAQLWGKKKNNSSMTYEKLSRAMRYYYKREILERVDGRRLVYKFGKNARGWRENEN
Procedure, shortened: as §1

SPI1 = SPI1 (Homo sapiens, UniProt P17947 1-270); settings: protein: recombinant; tags: N-terminal GST; dsDNA, one strand shown
Procedure, shortened: as §1

SPIB = SPIB (Homo sapiens, UniProt Q01892 1-262); settings: protein: recombinant; tags: N-terminal GST; dsDNA, one strand shown
Procedure, shortened: as §1

ELK3 = molecular target: T6, ELK3 (Homo sapiens, UniProt P41970 1-407); settings: protein: recombinant; tags: N-terminal GST; dsDNA, one strand shown
T6 sequence: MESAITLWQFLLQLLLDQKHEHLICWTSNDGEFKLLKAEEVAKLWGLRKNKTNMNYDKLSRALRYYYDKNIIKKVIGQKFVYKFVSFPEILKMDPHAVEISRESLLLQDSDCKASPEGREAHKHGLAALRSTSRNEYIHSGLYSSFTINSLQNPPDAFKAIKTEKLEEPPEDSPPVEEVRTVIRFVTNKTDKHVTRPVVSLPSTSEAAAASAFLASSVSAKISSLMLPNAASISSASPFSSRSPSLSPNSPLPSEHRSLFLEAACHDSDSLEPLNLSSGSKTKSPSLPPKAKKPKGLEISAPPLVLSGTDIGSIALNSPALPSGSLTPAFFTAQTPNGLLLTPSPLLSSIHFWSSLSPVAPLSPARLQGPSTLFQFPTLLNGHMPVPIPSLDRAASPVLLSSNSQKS
Procedure, shortened: as §1

FEV = molecular target: T7, FEV (Homo sapiens, UniProt Q99581 1-238); settings: protein: recombinant; tags: N-terminal GST; dsDNA, one strand shown
T7 sequence: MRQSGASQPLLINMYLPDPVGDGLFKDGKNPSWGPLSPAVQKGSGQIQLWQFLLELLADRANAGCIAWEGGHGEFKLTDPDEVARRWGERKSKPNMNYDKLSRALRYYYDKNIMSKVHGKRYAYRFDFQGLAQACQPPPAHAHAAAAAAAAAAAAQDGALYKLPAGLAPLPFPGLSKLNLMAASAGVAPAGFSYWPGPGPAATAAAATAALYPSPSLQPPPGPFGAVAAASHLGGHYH
Procedure, shortened: as §1

ETV5 = ETV5 (Homo sapiens, UniProt P41161 1-510); settings: protein: recombinant; tags: N-terminal GST; dsDNA, one strand shown
Procedure, shortened: as §1

HSF1 = HSF1 (Homo sapiens, UniProt Q00613 1-529); settings: protein: recombinant; tags: N-terminal GST; chain copies: 3; dsDNA, one strand shown
Procedure, shortened: as §1

SPIC = molecular target: T8, SPIC (Homo sapiens, UniProt Q8N5J4 1-248); settings: protein: recombinant; tags: N-terminal GST; dsDNA, one strand shown
T8 sequence: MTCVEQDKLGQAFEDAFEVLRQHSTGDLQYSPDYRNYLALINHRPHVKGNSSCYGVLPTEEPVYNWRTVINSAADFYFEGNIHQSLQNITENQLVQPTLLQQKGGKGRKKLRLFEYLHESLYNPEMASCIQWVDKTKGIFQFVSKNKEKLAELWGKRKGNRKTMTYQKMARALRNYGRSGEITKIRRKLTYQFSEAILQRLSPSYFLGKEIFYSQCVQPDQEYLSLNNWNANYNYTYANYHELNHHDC
Procedure, shortened: as §1

ELF4 = ELF4 (Homo sapiens, UniProt Q99607 1-663); settings: protein: recombinant; tags: N-terminal GST; dsDNA, one strand shown
Procedure, shortened: as §1

ELK4 = molecular target: T9, ELK4 (Homo sapiens, UniProt P28324-2 1-405); settings: protein: recombinant; tags: N-terminal GST; dsDNA, one strand shown
T9 sequence: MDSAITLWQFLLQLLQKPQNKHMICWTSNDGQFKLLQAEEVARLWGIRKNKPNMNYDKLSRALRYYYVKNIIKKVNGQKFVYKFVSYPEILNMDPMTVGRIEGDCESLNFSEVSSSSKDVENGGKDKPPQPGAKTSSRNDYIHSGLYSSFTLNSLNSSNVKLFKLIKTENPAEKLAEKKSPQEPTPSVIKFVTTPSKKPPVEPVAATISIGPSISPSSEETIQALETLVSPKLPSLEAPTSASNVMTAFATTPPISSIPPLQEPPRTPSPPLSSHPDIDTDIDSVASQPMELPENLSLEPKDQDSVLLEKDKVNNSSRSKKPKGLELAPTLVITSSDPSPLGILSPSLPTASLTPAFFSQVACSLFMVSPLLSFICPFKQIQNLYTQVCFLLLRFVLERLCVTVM
Procedure, shortened: as §1

ETV2 = molecular target: T10, ETV2 (Homo sapiens, UniProt O00321 1-342); settings: protein: recombinant; tags: N-terminal GST; dsDNA, one strand shown
T10 sequence: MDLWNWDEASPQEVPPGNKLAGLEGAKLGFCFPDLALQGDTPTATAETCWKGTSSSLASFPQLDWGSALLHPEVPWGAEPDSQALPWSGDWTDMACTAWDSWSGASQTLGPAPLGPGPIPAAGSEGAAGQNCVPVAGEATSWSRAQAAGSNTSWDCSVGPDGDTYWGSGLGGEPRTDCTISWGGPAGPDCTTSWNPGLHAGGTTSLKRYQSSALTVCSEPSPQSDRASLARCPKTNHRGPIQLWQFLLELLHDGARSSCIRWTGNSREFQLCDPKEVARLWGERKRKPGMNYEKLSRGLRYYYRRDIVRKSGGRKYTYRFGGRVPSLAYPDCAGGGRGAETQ
Procedure, shortened: as §1

ELF3 = molecular target: T11, ELF3 (Homo sapiens, UniProt P78545 1-371); settings: protein: recombinant; tags: N-terminal GST; dsDNA, one strand shown
T11 sequence: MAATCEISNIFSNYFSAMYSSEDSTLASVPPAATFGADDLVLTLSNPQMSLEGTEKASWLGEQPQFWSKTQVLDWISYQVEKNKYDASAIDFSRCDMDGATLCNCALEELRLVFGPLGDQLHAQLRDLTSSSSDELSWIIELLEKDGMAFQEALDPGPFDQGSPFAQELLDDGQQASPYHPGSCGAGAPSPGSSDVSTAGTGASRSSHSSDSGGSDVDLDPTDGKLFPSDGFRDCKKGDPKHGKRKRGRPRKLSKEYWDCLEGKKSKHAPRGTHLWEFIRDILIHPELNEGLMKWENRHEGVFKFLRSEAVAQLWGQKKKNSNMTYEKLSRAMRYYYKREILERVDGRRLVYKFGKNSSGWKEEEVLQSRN
Procedure, shortened: as §1

CRX = CRX (Homo sapiens, UniProt O43186 1-299); settings: protein: recombinant; tags: N-terminal GST; dsDNA, one strand shown
Procedure, shortened: as §1

ETV1 = ETV1 (Homo sapiens, UniProt P50549 1-477); settings: protein: recombinant; tags: N-terminal GST; dsDNA, one strand shown
Procedure, shortened: as §1

Chain of CRX (O43186 whole entry): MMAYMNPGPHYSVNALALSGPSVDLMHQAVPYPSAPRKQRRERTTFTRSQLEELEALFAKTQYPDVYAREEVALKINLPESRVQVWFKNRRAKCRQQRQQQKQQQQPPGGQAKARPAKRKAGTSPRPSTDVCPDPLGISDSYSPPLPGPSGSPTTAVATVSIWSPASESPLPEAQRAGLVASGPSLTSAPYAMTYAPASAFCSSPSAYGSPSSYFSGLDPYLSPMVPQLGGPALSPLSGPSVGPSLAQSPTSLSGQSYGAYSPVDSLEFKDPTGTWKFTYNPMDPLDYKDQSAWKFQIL
Chain of HSF1 (Q00613 whole entry): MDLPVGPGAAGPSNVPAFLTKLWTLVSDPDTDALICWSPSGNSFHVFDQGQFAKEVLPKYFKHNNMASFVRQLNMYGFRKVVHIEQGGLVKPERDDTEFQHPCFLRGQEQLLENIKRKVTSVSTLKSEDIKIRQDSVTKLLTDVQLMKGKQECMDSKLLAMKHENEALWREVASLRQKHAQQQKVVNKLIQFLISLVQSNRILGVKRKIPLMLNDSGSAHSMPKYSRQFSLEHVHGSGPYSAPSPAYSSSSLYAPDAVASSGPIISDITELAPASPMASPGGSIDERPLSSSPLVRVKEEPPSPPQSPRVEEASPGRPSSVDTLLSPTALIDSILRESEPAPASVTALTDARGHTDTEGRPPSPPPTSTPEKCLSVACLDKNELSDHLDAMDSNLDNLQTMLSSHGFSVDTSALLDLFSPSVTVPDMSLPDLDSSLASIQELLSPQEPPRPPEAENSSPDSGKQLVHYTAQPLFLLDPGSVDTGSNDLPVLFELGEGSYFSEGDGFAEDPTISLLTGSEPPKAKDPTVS
Chain of ETV1 (P50549 whole entry): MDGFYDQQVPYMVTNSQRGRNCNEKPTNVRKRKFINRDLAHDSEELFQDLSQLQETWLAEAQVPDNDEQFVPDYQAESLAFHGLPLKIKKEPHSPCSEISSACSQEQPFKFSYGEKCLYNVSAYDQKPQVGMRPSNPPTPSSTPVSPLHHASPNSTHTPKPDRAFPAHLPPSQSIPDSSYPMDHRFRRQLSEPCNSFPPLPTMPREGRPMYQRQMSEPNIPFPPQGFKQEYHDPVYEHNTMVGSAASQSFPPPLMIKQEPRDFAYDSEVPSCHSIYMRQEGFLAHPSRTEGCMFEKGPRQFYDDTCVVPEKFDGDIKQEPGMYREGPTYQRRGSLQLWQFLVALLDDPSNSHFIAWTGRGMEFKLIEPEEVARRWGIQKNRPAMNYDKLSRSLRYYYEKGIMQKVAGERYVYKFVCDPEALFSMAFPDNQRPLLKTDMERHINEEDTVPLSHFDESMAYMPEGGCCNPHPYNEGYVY
Chain of ELF4 (Q99607 whole entry): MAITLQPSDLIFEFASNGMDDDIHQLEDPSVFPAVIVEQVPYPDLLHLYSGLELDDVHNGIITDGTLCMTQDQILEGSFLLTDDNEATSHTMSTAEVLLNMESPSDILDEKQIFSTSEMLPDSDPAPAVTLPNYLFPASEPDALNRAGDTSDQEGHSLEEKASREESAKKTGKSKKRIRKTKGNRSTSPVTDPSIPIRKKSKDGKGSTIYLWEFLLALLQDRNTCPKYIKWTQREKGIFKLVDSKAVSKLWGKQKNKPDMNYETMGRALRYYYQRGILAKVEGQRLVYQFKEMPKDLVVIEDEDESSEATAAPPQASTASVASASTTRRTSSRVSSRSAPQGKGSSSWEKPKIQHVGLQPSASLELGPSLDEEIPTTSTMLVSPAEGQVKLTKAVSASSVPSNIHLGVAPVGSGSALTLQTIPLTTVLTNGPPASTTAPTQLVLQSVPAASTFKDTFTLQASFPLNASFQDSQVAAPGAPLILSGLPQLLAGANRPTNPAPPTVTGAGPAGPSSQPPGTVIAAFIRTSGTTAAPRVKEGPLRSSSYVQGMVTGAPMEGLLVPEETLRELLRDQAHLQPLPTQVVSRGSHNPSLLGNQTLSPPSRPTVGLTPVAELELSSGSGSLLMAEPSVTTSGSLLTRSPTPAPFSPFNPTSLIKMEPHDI
Chain of ETV5 (P41161 whole entry): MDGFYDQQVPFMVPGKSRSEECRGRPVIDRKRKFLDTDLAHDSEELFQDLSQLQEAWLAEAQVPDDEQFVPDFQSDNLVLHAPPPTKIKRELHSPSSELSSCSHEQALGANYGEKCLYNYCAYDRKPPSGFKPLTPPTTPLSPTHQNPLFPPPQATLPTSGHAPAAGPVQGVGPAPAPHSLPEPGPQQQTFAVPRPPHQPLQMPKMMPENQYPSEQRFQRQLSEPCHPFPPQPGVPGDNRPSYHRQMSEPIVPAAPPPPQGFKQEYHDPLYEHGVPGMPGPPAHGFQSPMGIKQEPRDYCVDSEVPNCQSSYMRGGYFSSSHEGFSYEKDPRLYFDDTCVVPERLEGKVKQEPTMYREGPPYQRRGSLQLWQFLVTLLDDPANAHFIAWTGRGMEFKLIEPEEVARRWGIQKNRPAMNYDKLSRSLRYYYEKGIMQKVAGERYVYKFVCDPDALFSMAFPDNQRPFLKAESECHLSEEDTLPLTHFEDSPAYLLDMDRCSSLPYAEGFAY
Chain of SPIB (Q01892 whole entry): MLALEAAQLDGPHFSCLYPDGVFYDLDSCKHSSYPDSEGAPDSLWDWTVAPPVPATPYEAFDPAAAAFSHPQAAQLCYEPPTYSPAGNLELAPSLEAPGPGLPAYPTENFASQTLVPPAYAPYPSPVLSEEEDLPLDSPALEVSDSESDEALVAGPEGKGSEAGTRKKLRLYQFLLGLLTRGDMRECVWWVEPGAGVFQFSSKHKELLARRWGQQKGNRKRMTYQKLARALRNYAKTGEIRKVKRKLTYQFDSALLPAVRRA
Chain of ELF1 (P32519 whole entry): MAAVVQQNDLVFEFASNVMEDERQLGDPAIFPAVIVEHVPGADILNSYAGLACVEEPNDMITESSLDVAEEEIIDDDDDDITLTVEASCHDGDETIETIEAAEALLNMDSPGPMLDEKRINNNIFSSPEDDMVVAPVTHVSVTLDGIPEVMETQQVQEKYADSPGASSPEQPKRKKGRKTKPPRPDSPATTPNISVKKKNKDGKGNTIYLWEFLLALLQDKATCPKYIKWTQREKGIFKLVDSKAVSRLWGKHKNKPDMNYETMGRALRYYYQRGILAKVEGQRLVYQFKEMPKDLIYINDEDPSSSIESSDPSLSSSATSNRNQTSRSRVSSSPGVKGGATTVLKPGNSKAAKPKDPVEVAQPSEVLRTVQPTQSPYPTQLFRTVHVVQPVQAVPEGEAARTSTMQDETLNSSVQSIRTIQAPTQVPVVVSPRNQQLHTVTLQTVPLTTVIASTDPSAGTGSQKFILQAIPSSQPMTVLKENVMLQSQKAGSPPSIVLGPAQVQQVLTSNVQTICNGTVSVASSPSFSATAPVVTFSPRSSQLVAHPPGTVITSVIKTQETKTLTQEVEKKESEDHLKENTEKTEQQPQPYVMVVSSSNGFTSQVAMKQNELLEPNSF

CCTCCC
binding signal (FLI1): 1.42 fold enrichment (6-mer frequency, TF over GST control)
binding signal (ELK1): 1.43 fold enrichment (6-mer frequency, TF over GST control)
binding signal (GABPA): 1.45 fold enrichment (6-mer frequency, TF over GST control)
binding signal (ERG): 1.47 fold enrichment (6-mer frequency, TF over GST control)
binding signal (ELF1): 1.54 fold enrichment (6-mer frequency, TF over GST control)
binding signal (EHF): 1.57 fold enrichment (6-mer frequency, TF over GST control)
binding signal (SPI1): 1.48 fold enrichment (6-mer frequency, TF over GST control)
binding signal (SPIB): 1.48 fold enrichment (6-mer frequency, TF over GST control)
binding signal (ELK3): 1.45 fold enrichment (6-mer frequency, TF over GST control)
binding signal (FEV): 1.59 fold enrichment (6-mer frequency, TF over GST control)
binding signal (ETV5): 1.55 fold enrichment (6-mer frequency, TF over GST control)
binding signal (HSF1): 1.12 fold enrichment (6-mer frequency, TF over GST control)
binding signal (SPIC): 1.65 fold enrichment (6-mer frequency, TF over GST control)
binding signal (ELF4): 1.66 fold enrichment (6-mer frequency, TF over GST control)
binding signal (ELK4): 1.3 fold enrichment (6-mer frequency, TF over GST control)
binding signal (ETV2): 1.71 fold enrichment (6-mer frequency, TF over GST control)
binding signal (ELF3): 1.36 fold enrichment (6-mer frequency, TF over GST control)
binding signal (CRX): 1.21 fold enrichment (6-mer frequency, TF over GST control)
binding signal (ETV1): 1.36 fold enrichment (6-mer frequency, TF over GST control)
